# Source: PubChem BioAssay (Tox21)
# Calls of active or inactive are those of the source. Entries that show only a call come without a potency. Calls come from the whole dose curve.
# Target: Acetylcholinesterase (Homo sapiens) (UniProt P22303)
# Experiment: Acetylcholinesterase (AChE) small molecule antagonists: enzyme-based qHTS assay with human liver microsomes (AID 1347399); note: nearly all actives have a fitted effect of over 60% in size
# Conditions: Potency: qHTS inhibition; outcome: qHTS inhibition; series mostly up to 115 µM
# In short: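 Recombinant human AChE (50 mU/mL in the enzyme mix) and human liver microsomes (0.25 mg/mL final) were preincubated with compound and NADPH (0.25 mg/mL final) for 30 min at 37 C. Acetylthiocholine/DTNB was then added; thiocholine was read colorimetrically after 10 min at room temperature.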
# Acetylcholinesterase (Homo sapiens), sequence (P22303 whole entry, looked up): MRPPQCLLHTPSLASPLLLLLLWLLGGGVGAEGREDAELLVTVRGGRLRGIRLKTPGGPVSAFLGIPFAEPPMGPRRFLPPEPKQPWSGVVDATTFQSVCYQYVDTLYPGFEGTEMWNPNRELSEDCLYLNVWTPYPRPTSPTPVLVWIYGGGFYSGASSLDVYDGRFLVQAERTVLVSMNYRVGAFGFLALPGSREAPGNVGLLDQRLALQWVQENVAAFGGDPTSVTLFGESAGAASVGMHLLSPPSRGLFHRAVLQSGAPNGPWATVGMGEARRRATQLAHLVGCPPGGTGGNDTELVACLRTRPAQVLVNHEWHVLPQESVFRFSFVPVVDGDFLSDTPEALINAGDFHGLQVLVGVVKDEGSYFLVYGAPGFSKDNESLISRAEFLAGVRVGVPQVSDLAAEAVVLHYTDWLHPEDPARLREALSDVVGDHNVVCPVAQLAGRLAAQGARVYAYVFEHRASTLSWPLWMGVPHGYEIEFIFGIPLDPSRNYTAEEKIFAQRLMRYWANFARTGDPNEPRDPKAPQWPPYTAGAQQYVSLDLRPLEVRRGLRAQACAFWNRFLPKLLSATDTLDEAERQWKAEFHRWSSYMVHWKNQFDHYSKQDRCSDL
Compound,Potency,"activity change, negative = inhibition"
OCCO,inactive,–
CC(C)(CC(=O)O)C(=O)O,inactive,–
CCCCCCCCOC(=O)c1ccc(O)cc1,inactive,–
Oc1cn2c(n1)Nc1ccc(Cl)c(Cl)c1C2,–,0.168% [at 23.6 µM] (inactive)
O=[N+]([O-])c1ccc(F)cc1F,inactive,–
[O-]/[N+](=N\O)c1ccccc1,inactive,–
C/C=C\C/C=C/CCCCCCCCOC(C)=O,inactive,–
NC(=O)CCCCC1CCSS1 (stereo not given),inactive,–
Nc1nc(Cl)nc2c1ncn2[C@H]1C[C@H](O)[C@@H](CO)O1,inactive,–
IC(I)I,inactive,–
FC(F)(F)c1ccccc1-n1ccnc1,inactive,–
CCCCNC(=O)NCCCC,inactive,–
CCc1nnc(NS(=O)(=O)c2ccc(N)cc2)s1,inactive,–
Nc1cc(Cl)c(-c2cc(Cl)c(N)cc2Cl)cc1Cl,inactive,–
CC(O)CNCC(C)O (stereo not given),inactive,–
NC(N)=NCCN1CCCCCCC1,–,-0.084% [at 0.435 µM] (inactive)
CCCCCCCCCCCCC,inactive,–
NC(=O)N1c2ccccc2C=Cc2ccccc21,inactive,–
CCCCC(CC)COC(=O)c1ccccc1 (stereo not given),inactive,–
CC(=O)N1C[C@H](O)C[C@H]1C(=O)O,inactive,–

Compound,Potency,"activity change, negative = inhibition"
C1CN(SSN2CCOCC2)CCO1,inactive,–
NC(=NCCCCCCN=C(N)/N=C(\N)Nc1ccc(Cl)cc1)/N=C(\N)Nc1ccc(Cl)cc1,inactive,–
CC(C)CC(=O)CC(C)CC(C)C (stereo not given),inactive,–
CCC(C)c1cc(C(C)(C)C)c(O)c(C(C)(C)C)c1 (stereo not given),inactive,–
O=C(OCC1CO1)C1CCCCC1C(=O)OCC1CO1 (stereo not given),inactive,–
NCCCN(CCO)CCO,inactive,–
Cc1cc(O)c2c(c1)C(=O)c1cccc(O)c1C2=O,inactive,–
CC/C(C)=N/O,inactive,–
CCCCCCCCNC(C)C(O)c1ccc(SC(C)C)cc1 (stereo not given),inactive,–
O=S(=O)(Oc1ccc(Cl)cc1Cl)c1ccccc1,inactive,–
c1cc[c]([Bi]([c]2ccccc2)[c]2ccccc2)cc1,inactive,–
CCC1OCC(COc2ccc(Oc3ccccc3)cc2)O1 (stereo not given),inactive,–
O=C1c2cccc(O)c2C(=O)c2c(O)cc(CO)cc21,inactive,–
O=c1oc2c(O)c(O)cc3c(=O)oc4c(O)c(O)cc1c4c23,–,-1.34% [at 23.6 µM] (inactive)
CC(C)Cc1ccccc1,inactive,–
CC1=CC(O)CC(C)(C)C1 (stereo not given),inactive,–
NC[C@H]1O[C@H](O[C@H]2[C@H](O)[C@@H](O[C@H]3O[C@H](CO)[C@@H](O)[C@H](N)[C@H]3O)[C@H](N)C[C@@H]2N)[C@H](N)[C@@H](O)[C@@H]1O,–,3.75% [at 23.6 µM] (inactive)
CCCCN(CCCC)c1ccc(C(=O)c2ccccc2C(=O)O)c(O)c1,inactive,–
CN(C)C(=O)CNC(=O)Cc1ccccc1,inactive,–
C=C(C)C(=O)OCCC[Si](OC)(OC)OC,inactive,–
